According to PubChem BioAssay (Tox21):
Results filed as inconclusive are left out. The source made the active and inactive calls. Unless noted, calls follow the shape of the full dose curve.

Key:
[1] = Nuclear factor erythroid 2-related factor 2/antioxidant responsive element (Nrf2/ARE) small molecule agonists: qHTS cell viability counter screen in human keratinocytes (AID 1919968; active = well fitted curve in the direction sought with a large enough effect in the repeat runs; an effect the other way counts as inactive or inconclusive; also: nearly all actives have a fitted effect of over 55% in size)
Outline: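 HaCaT ARE reporter line, 1,500 cells/well; 5 h settle, 37 C/5% CO2; cpd in DMSO pinned; 23 h exposure; CellTiter-Fluor, 1 h; fluorescence.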

[2] = Nuclear factor erythroid 2-related factor 2/antioxidant responsive element (Nrf2/ARE) small molecule agonists: luciferase reporter gene qHTS assay in human keratinocytes (AID 1919969); also: nearly all actives have a fitted effect of over 35% in size
[3] = molecular target: Gonadotropin-releasing hormone receptor (Homo sapiens) (UniProt P30968); experiment: Human gonadotropin-releasing hormone receptor (GnRHR) small molecule agonists, calcium flux assay in GnRHR-HEK293 cells (AID 1920063); also: nearly all actives have a fitted effect of over 35% in size
Outline: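 GnRHR-HEK293, 1500 cells/well, 18 h 37 C/5% CO2; Ca dye 1 h 37 C; cpd pinned (DMSO), agonist mode; kinetic FL 480/540, 3 min, 1 s reads; 15 conc, n=3.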

[4] = molecular target: KiSS-1 receptor (Homo sapiens) (UniProt Q969F8); experiment: Human kisspeptin (KISS1R) small molecule agonists, calcium flux assay in KISS1R-HEK293 cells (AID 1920064; active = well fitted curve in the direction sought with a large enough effect in the repeat runs; an effect the other way counts as inactive or inconclusive)
Outline: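 Stable human KISS1R HEK293 line; 18 h plating, 37 C/5% CO2; calcium dye 1 h 37 C; compound pin transfer; kinetic fluorescence Ex/Em 480/540, 3 min.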

[5] = G protein-coupled receptor (GPCR) small molecule agonists, calcium flux assay: HEK293 wild type cell line counter screen (AID 1920065)
Outline: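 Kinetic fluorescence at Ex/Em 480/540, recorded every second over 3 min, served as the read-out after compound addition. Each compound was tested at 15 concentrations in triplicate on cells pre-loaded with calcium dye for 1 h.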

[6] = p53 small molecule agonists, cell-based qHTS assay with human liver microsomes (AID 1963577);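 also: p53 response element beta-lactamase reporter cells with liver microsomes plus NADPH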
Outline: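 HLM-supplemented p53RE-bla reporter assay: 16 h compound exposure at 37 C, microsomes and NADPH each 0.5 mg/mL final, read by fluorescence intensity.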

[7] = p53 small molecule agonists, cell-based qHTS assay with rat liver microsomes (AID 1963578)
Outline: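 Quantitative HTS of the Tox21 10K library: p53RE-bla cells, rat liver microsomes plus NADPH at 0.5 mg/mL final each, 16 h at 37 C, beta-lactamase fluorescence detection.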

[8] = p53 small molecule agonists, cell-based qHTS assay with human liver microsomes: qHTS cell viability counter screen (AID 1963579); also: nearly all actives have a fitted effect of over 45% in size
Outline: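 Viability of p53RE-bla cells is measured as CellTiter-Glo luminescence following a 16 h, 37 C incubation with compound, liver microsomes from human donors and NADPH.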

[9] = p53 small molecule agonists, cell-based qHTS assay with rat liver microsomes: qHTS cell viability counter screen (AID 1963580); also: nearly all actives have a fitted effect of over 45% in size
Outline: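 Viability is assessed in parallel with the p53 reporter read: HCT-116 p53RE-bla cells receive compounds plus rat microsomes and NADPH (0.5 mg/mL final apiece), incubate 16 h at 37 C, and then CellTiter-Glo luminescence is recorded.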

[10] = p53 small molecule agonists, cell-based qHTS assay: qHTS cell viability counter screen (AID 1963581); also: nearly all actives have a fitted effect of over 45% in size
Outline: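 HCT-116 p53RE-bla cells, 4,000/well, plated 5 h before compound pin transfer; 16 h at 37 C; bla substrate 2 h RT; then CellTiter-Glo, 30 min RT, luminescence.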

[11] = p53 small molecule agonists, cell-based qHTS assay (AID 1963582; active = well fitted activation curve with a large enough effect in the signal ratio in the repeat runs, not every such curve was filed as active; the % refers to the signal ratio)
Outline: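 Reporter line: p53RE-bla. Pre-incubation 5 h, 37 C, 5% CO2; compound (DMSO, pin tool) 16 h, 37 C; B/G FRET substrate 2 h RT; fluorescence intensity read.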

[12] = molecular target: 5-hydroxytryptamine receptor 2A (Homo sapiens) (UniProt P28223); experiment: 5-hydroxytryptamine receptor 2A (HTR2A) small molecule agonists, cell-based qHTS assay (AID 1963587); also: nearly all actives have a fitted effect of over 30% in size
Outline: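 CHO cells stably expressing human HTR2A, plated 18 h, loaded with calcium dye 1 h at 37 C. Agonist mode: compounds added and intracellular calcium fluorescence recorded kinetically for 2 min at 1 sec intervals.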

[13] = molecular target: Muscarinic acetylcholine receptor M1 (Homo sapiens) (UniProt P11229); experiment: Cholinergic receptor muscarinic 1 (CHRM1) small molecule antagonists, cell-based qHTS assay (AID 1963588); also: nearly all actives have a fitted effect of over 40% in size
Outline: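 CHRM1-CHO calcium-flux assay, antagonist mode. Cells were seeded 18 h, dye-loaded 1 h at 37 C and given compound for 5 min at RT, then acetylcholine was added at 50nM. FDSS fluorescence was read 3 min; 15 concentrations, three runs.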

[14] = molecular target: Muscarinic acetylcholine receptor M1 (Homo sapiens) (UniProt P11229); experiment: Cholinergic receptor muscarinic 1 (CHRM1) small molecule agonists, cell-based qHTS assay (AID 1963589); also: nearly all actives have a fitted effect of over 35% in size
Outline: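 Human M1 in stable CHO line; 18 h plating, 1 h dye load 37 C; cpd added (agonist mode); Ca2+ fluorescence kinetic read, 1 s intervals; 15 conc, 3 runs.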

[15] = cAMP Responsive Elements (CRE) small molecule agonists, cell-based qHTS assay (AID 1963590)
Outline: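 HEK 293T CRE-bla, 2,000 cells/well, 18 h preincubation 37 C/5% CO2; cpds (DMSO) pinned, 3 h; LiveBLAzer B/G FRET substrate, 2 h RT.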

[16] = cAMP Responsive Elements (CRE) small molecule antagonists, cell-based qHTS assay (AID 1963591; active = well fitted inhibition curve with a large enough effect in the signal ratio in the repeat runs, not every such curve was filed as active; the % refers to the signal ratio)
Outline: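 Beta-lactamase reporter read by FRET substrate (LiveBLAzer B/G) after 2 h at room temperature. CRE-bla HEK293T cells had received compound plus 0.25 uM (final) NKH477 for 3 h at 37 °C.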

[17] = molecular target: Beta-2 adrenergic receptor (Homo sapiens) (UniProt P07550); experiment: Adrenergic beta2 receptor (ADRB2) small molecule antagonists, cell-based qHTS assay (AID 1963592); also: series mostly up to about 92 µM; nearly all actives have a fitted effect of over 50% in size
Outline: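 Cells (CHO, stable ADRB2 overexpression) incubated 18-20hr at 37C; compounds added from DMSO; agonist mix (1nM isoproterenol, 100uM IBMX, 25uM Ro-20-1724) added; 0.5hr RT; d2-cAMP and anti-cAMP-cryptate added; 1hr RT; 665/615 nm read.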

[18] = molecular target: D(2) dopamine receptor (Homo sapiens) (UniProt P14416); experiment: Dopamine D2 receptor (DRD2) small molecule agonists, cell-based qHTS assay (AID 1963594); also: nearly all actives have a fitted effect of over 35% in size
Outline: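 HEK293 cells stably expressing human DRD2, pre-treated with PDE inhibitor Ro20-1724 (0.1 mM final) and compound 10 min at room temperature, then stimulated with NKH477 (200nM […]) for 30 min. cAMP read by HTRF (665/620 nm).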

[19] = molecular target: D(2) dopamine receptor (Homo sapiens) (UniProt P14416); experiment: Dopamine D2 receptor (DRD2) small molecule antagonists, cell-based qHTS assay (AID 1963595; active = well fitted inhibition curve with a large enough effect in the signal ratio in the repeat runs, with a control signal flat; the % refers to the signal ratio)
Outline: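 Cells were plated and grown for 24 h at 37 °C. Ro20-1724 (0.1 mM final) went in first, then compound for 10 min. NKH477 (200 nM) with quinpirole (12 nM) followed for 30 min at RT, then HTRF detection reagents for 1 h.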

[20] = molecular target: Beta-2 adrenergic receptor (Homo sapiens) (UniProt P07550); experiment: Adrenergic beta2 receptor (ADRB2) small molecule agonists, cell-based qHTS assay (AID 1963593);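 also: CHO cells stably overexpressing human ADRB2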
Outline: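 CHO cells stably over-expressing ADRB2 were plated overnight at 37C, then dosed with compounds plus a stimulation mix containing 100uM IBMX and 25uM Ro-20-1724 for 0.5hr at room temperature. cAMP was measured by HTRF competition, 1hr.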
% is scaled to controls: 0 for no effect and ±100 for the full control effect.

5-hydroxytryptamine receptor 2A (Homo sapiens), sequence (P28223 whole entry, looked up): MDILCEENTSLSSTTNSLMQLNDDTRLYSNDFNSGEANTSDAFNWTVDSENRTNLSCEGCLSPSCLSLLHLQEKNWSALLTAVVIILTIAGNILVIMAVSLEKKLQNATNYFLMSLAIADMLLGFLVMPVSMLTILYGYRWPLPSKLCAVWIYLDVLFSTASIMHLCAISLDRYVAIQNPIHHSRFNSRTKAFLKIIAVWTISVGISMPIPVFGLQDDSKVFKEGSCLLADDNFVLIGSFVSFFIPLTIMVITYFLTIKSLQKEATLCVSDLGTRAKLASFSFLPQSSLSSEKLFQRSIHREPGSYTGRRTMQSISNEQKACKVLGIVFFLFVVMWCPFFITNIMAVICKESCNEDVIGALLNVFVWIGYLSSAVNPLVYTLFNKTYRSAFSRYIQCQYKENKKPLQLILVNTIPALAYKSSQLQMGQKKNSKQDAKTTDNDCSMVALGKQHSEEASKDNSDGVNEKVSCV
Beta-2 adrenergic receptor (Homo sapiens), sequence (P07550 whole entry, looked up): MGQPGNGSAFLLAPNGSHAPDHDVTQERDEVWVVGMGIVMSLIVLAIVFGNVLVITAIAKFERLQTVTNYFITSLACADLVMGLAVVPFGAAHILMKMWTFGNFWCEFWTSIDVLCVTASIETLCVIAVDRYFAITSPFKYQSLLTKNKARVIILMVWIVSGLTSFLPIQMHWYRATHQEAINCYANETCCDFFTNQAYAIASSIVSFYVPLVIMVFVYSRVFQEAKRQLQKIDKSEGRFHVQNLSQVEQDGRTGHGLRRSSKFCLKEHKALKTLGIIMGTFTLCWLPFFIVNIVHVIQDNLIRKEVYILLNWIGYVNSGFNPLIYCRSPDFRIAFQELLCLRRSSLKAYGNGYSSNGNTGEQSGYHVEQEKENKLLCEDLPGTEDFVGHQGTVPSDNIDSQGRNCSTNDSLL
Gonadotropin-releasing hormone receptor (Homo sapiens), sequence (P30968 whole entry, looked up): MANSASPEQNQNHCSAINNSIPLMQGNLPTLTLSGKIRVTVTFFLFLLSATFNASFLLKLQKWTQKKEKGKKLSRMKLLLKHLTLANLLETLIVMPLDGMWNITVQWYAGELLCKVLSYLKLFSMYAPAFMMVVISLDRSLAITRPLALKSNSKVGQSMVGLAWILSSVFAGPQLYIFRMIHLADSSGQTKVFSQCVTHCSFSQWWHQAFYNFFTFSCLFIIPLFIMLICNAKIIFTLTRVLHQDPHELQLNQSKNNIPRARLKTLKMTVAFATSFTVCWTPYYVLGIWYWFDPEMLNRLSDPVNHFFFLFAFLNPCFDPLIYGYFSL
Muscarinic acetylcholine receptor M1 (Homo sapiens), sequence (P11229 whole entry, looked up): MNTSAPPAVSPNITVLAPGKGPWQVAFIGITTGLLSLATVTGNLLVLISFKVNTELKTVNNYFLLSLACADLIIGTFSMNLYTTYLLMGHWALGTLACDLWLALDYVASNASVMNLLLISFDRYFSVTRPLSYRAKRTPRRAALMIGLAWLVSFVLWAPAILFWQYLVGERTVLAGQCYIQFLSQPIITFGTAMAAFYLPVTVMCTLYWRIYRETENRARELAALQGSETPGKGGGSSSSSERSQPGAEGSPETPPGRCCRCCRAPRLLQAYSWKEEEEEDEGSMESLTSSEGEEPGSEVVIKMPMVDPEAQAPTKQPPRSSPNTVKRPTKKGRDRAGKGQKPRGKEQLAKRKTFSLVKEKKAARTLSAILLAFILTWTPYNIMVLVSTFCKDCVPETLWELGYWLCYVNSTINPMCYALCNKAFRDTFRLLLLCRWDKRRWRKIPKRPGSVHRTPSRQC
KiSS-1 receptor (Homo sapiens), sequence (Q969F8 whole entry, looked up): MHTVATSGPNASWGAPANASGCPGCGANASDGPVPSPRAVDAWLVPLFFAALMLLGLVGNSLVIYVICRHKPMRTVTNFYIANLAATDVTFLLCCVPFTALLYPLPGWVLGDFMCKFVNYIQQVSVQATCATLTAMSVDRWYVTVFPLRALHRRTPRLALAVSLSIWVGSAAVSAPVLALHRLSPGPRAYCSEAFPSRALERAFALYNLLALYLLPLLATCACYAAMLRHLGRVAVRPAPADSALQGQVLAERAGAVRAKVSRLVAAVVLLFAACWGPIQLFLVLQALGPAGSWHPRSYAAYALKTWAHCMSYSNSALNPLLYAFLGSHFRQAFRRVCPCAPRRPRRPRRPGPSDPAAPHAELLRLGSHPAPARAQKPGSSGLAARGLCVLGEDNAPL
D(2) dopamine receptor (Homo sapiens), sequence (P14416 whole entry, looked up): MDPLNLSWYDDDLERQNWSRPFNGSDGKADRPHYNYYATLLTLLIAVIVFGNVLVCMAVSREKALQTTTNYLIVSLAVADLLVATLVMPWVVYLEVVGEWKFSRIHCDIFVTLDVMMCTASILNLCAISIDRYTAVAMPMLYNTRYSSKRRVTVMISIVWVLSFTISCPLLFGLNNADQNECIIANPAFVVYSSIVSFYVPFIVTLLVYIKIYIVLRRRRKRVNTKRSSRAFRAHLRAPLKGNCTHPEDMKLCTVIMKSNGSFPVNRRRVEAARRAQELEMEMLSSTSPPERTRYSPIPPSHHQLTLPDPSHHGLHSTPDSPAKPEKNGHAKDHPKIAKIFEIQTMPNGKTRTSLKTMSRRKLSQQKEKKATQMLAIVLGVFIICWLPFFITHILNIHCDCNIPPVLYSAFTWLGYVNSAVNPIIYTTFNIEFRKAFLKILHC

Clc1cc(Cl)cc(Cl)c1
inactive: Potency [1] | Potency [2] | Potency [3] | outcome [4] | outcome [5] | Potency [6] | Potency [7] | Potency [8] | Potency [9] | Potency [10] | Potency [11] | Potency [12] | Potency [13] | Potency [14] | Potency [15] | Potency [16] | Potency [17] | Potency [18] | Potency [19]

CCn1ccnc1CC1COc2ccccc2O1 (stereo unspecified)
inactive: Potency [1] | Potency [2] | Potency [3] | outcome [4] | outcome [5] | Potency [6] | Potency [7] | Potency [8] | Potency [9] | Potency [10] | Potency [11] | Potency [12] | Potency [13] | Potency [14] | Potency [15] | Potency [16] | Potency [17] | Potency [19]

CCOC(=O)Cc1cccc2ccccc12
inactive: Potency [1] | Potency [2] | Potency [3] | outcome [4] | outcome [5] | Potency [6] | Potency [7] | Potency [8] | Potency [9] | Potency [10] | Potency [11] | Potency [12] | Potency [13] | Potency [14] | Potency [15] | Potency [17] | Potency [20] | Potency [18] | Potency [19]

CCCCCCCCC1CO1 (stereo unspecified)
inactive: Potency [1] | Potency [2] | Potency [3] | outcome [4] | outcome [5] | Potency [6] | Potency [7] | Potency [8] | Potency [9] | Potency [10] | Potency [11] | Potency [12] | Potency [13] | Potency [14] | Potency [15] | Potency [16] | Potency [17] | Potency [18] | Potency [19]

Cc1cc2c(cc1S(N)(=O)=O)S(=O)(=O)CCC2
inactive: Potency [1] | Potency [2] | Potency [3] | outcome [4] | outcome [5] | Potency [6] | Potency [7] | Potency [8] | Potency [9] | Potency [10] | Potency [11] | Potency [12] | Potency [13] | Potency [14] | Potency [15] | Potency [16] | Potency [17] | Potency [18] | Potency [19]

CCOC(CN1CCN(CC(C)C(=O)c2ccccc2)CC1)c1ccccc1 (stereo unspecified)
inactive: activity change, negative = cytotoxicity [1] -17.1% [at 19 µM] | activity, positive = activation [2] 6.71% [at 19 µM] | activity change [3] -0.217% [at 11.8 µM, stronger effect = higher value] | activation [4] 2.43% [at 15.8 µM] | activation [5] 1.41% [at 11.8 µM] | activation [6] -8.35% [at 13.5 µM] | activation [7] 1.1% [at 13.6 µM] | activity change, negative = cytotoxicity [8] 24.1% [at 13.5 µM] | activity change, negative = cytotoxicity [9] 0.0683% [at 13.5 µM] | activity change, negative = cytotoxicity [10] 9.5% [at 13.5 µM] | activation [11] -3.89% [at 13.5 µM] | activation [12] -20.7% [at 15.9 µM] | activity, negative = inhibition [13] -8.62% [at 12.6 µM] | activation [14] -0.405% [at 15.8 µM] | activation [15] -1.09% [at 19 µM] | activity change, negative = inhibition [17] 4.02% [at 19 µM] | Potency [20] | activity change, negative = inhibition [19] 9.08% [at 18.9 µM]

c1ccc(CN(CC2=NCCN2)c2ccccc2)cc1
inactive: Potency [1] | Potency [2] | Potency [3] | outcome [4] | outcome [5] | Potency [6] | Potency [7] | Potency [8] | Potency [9] | Potency [10] | Potency [11] | Potency [12] | Potency [13] | Potency [14] | Potency [15] | Potency [16] | Potency [19]

O=C(CCOCCOCCOCCOCCC(=O)Nc1c(I)cc(I)c(C(=O)O)c1I)Nc1c(I)cc(I)c(C(=O)O)c1I
inactive: Potency [1] | Potency [2] | Potency [3] | outcome [4] | outcome [5] | Potency [6] | Potency [7] | Potency [8] | Potency [9] | Potency [10] | Potency [11] | Potency [12] | Potency [13] | Potency [14] | Potency [15] | Potency [16] | Potency [17] | Potency [20] | Potency [19]

CC(=O)Nc1ccc(OCC(O)CNC(C)C)cc1 (stereo unspecified)
inactive: Potency [1] | Potency [2] | Potency [3] | outcome [4] | outcome [5] | Potency [6] | Potency [7] | Potency [8] | Potency [9] | Potency [10] | Potency [11] | Potency [12] | Potency [13] | Potency [14] | Potency [15] | Potency [16] | Potency [18] | Potency [19]

CC1c2ccccc2CN1NC(=O)c1ccc(Cl)c(S(N)(=O)=O)c1 (stereo unspecified)
inactive: Potency [1] | Potency [2] | Potency [3] | outcome [4] | outcome [5] | Potency [6] | Potency [7] | Potency [8] | Potency [9] | Potency [10] | Potency [11] | Potency [12] | Potency [13] | Potency [14] | Potency [15] | Potency [16] | Potency [17] | Potency [18] | Potency [19]

Cc1ccc(CCn2c3c(c4cc(Cl)ccc42)CN(C)CC3)cn1
inactive: Potency [1] | Potency [2] | Potency [3] | outcome [4] | outcome [5] | Potency [6] | Potency [7] | Potency [8] | Potency [9] | Potency [10] | Potency [11] | Potency [12] | Potency [13] | Potency [14] | Potency [15] | Potency [16] | Potency [17] | Potency [18] | Potency [19]

CCC=O
inactive: Potency [1] | Potency [2] | Potency [3] | outcome [4] | outcome [5] | Potency [6] | Potency [7] | Potency [8] | Potency [9] | Potency [10] | Potency [11] | Potency [12] | Potency [13] | Potency [14] | Potency [15] | Potency [16] | Potency [17] | Potency [18]

C=C(C)C(=O)OCC(O)CO (stereo unspecified)
inactive: Potency [1] | Potency [2] | Potency [3] | outcome [4] | outcome [5] | Potency [6] | Potency [7] | Potency [8] | Potency [9] | Potency [10] | Potency [11] | Potency [12] | Potency [13] | Potency [14] | Potency [15] | Potency [17] | Potency [20] | Potency [18] | Potency [19]
